32 molecules from PubChem BioAssay (EPA / NIEHS) can be followed below.

Test [1] has as its target human Dual Specificity Protein Phosphatase 3 (DUSP3), DUSP3 (gene 1845) (UniProt P51452). Description: NVS_ENZ_hDUSP3: NovaScreen (NVS) Enzymatic Assay for human Dual Specificity Protein Phosphatase 3 (DUSP3) (AID 2283152).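 Also: phosphatase activity of recombinant human DUSP3 on a fluorogenic substrate without cells.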 The method in brief:
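Cell-free assay with recombinant human DUSP3 and fluorogenic substrate, read by fluorescence intensity. Primary screen ran duplicate at 25 uM; actives followed up in concentration series; loss of signal versus DMSO scored.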

The target of test [2] is human Esterase Plasma (ES), BCHE (gene 590) (UniProt P06276). Description: NVS_ENZ_hES: NovaScreen (NVS) Enzymatic Assay for human Esterase Plasma (ES) (AID 2283157). Put shortly:
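Chemicals were added to plasma-extracted human enzyme in a cell-free format, and activity was read colorimetrically after 0.25 hour. Activity loss was referenced to DMSO; concentration-response top dose was 50 uM.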

Test [3] concerns the target human Ephrin type-A Receptor 1 (EphA1), EPHA1 (gene 2041) (UniProt P21709). Description: NVS_ENZ_hEphA1: NovaScreen (NVS) Enzymatic Assay for human Ephrin type-A Receptor 1 (EphA1) (AID 2283158).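 Also: activity is signal loss versus DMSO meaning EphA1 kinase inhibition.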 On the procedure: (§1) NVS_ENZ_hEphA1 is a biochemical, single-readout assay that uses extracted gene-proteins in a cell-free assay. Measurements were taken 1 hour after chemical dosing in a 384-well plate.NVS_ENZ_hEphA1 is one of one assay component(s) measured or calculated from the NVS_ENZ_hEphA1 assay. It is designed to make measurements of enzyme activity, a form of enzyme reporter, as detected with fluorescence intensity signals by Fluorescence and electrophoretic mobility shift technology.Data from the assay component NVS_ENZ_hEphA1 was analyzed into 1 assay endpoint. This assay endpoint, NVS_ENZ_hEphA1, was analyzed in the positive analysis fitting direction relative to DMSO as the negative control and baseline of activity. Using a type of enzyme reporter, loss-of-signal activity can be used to understand changes in the enzymatic activity as they relate to the gene EPHA1. Furthermore, this assay endpoint can be referred to as a primary readout, because this assay has produced multiple assay endpoints where this one serves a enzymatic activity function. To generalize the intended target to other relatable targets, this assay endpoint is annotated to the kinase intended target family, where the subfamily is receptor tyrosine kinase.
(§2) Binding assays used specific radioligands (tritiated, iodinated) with non-radioactive competitive displacement ligands in agonist or antagonist protocols (as indicated) and various reference compounds and inhibitors to titrate specific binding to receptors and transporters. Most enzyme assays (CYPs, kinases, phosphatases, proteases, HDACs) used recombinant protein and specific substrates (fluorescence mostly, some colorimetric and radioactive) and inhibitors, followed by a biochemical separation of substrate and product. All assays for the biochemical HTS were initially run in duplicate at a single concentration (10 uM for CYP450 assays and 25 uM for all others). Assay-chemical combinations meeting a pre-defined threshold (e.g., 30% inhibition and other criteria defined below) were then run in singleton concentration-response format with maximum concentration of 20 uM for CYPs and 50 uM for all others. Each assay was run with positive and negative controls, and concurrent controls on every plate. The follow-up (secondary) screen tested active chemical-pairs in concentration series, as well as a few additional assays not tested in the primary screen, some selected negative inactives, and several cases re-run in the concentration series for confirmatory purposes.

For test [4], the target named is human Elastase, ELANE (gene 1991) (UniProt P08246). The test can be described thus: NVS_ENZ_hElastase: NovaScreen (NVS) Enzymatic Assay for human Elastase (AID 2283153). Put shortly:
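Cell-free elastase from human neutrophils, 1.5 h after dosing, activity read by absorbance. Primary screen in duplicate at 25 uM; hits (e.g., 30% inhibition) rerun in singleton concentration-response up to 50 uM, fitted versus DMSO.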

The target of test [5] is human AKT serine/threonine Kinase 2 (AKT2), AKT2 (gene 208) (UniProt P31751). Description: NVS_ENZ_hAKT2: NovaScreen (NVS) Enzymatic Assay for human AKT serine/threonine Kinase 2 (AKT2) (AID 2283141). The method in brief:
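Cell-free fluorescence/electrophoretic mobility shift readout of recombinant human AKT2 activity, 1 h after chemical dosing. Duplicate primary screen at 25 uM, then singleton concentration-response up to 50 uM; loss of signal versus DMSO baseline.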

Test [6] concerns the target human Caspase 8 (CASP8), CASP8 (gene 841) (UniProt Q14790). The test can be described thus: NVS_ENZ_hCASP8: NovaScreen (NVS) Enzymatic Assay for human Caspase 8 (CASP8) (AID 2283146). The method in brief:
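E. coli-expressed enzyme was used in a cell-free fluorogenic substrate assay read 1 h after dosing. Loss of signal was scored relative to DMSO, and the primary screen was run in duplicate at 25 uM.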

Another test addresses CDK2 (gene 1017) (UniProt P24941). The test can be described thus: NVS_ENZ_hCDK2: NovaScreen (NVS) Enzymatic Assay for human Cyclin-Cependent Kinase 2 (CDK2) (AID 2283144). Put shortly: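 Cell-free recombinant human CDK2 with fluorescent substrate, product separated by electrophoretic mobility shift; 1 hr read. Primary screen at 25 uM in duplicate, actives retested in concentration-response up to 50 uM; loss of signal versus DMSO.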

Test [7] deals with human Casein Kinase 1-delta (CK1D), CSNK1D (gene 1453) (UniProt P48730). The test can be described thus: NVS_ENZ_hCK1D: NovaScreen (NVS) Enzymatic Assay for human Casein Kinase 1-delta (CK1D) (AID 2283148). On the procedure:
as §1, with “NVS_ENZ_hCK1D” for “NVS_ENZ_hEphA1”, “plate.NVS_ENZ_hCK1D” for “plate.NVS_ENZ_hEphA1”, “NVS_ENZ_hCK1D,” for “NVS_ENZ_hEphA1,”, “CSNK1D.” for “EPHA1.”, “serine/threonine” for “receptor tyrosine”
as §2

For test [8], the target named is human Colony Stimulating Factor 1 Receptor (CSF1R), CSF1R (gene 1436) (UniProt P07333). Description: NVS_ENZ_hCSF1R: NovaScreen (NVS) Enzymatic Assay for human Colony Stimulating Factor 1 Receptor (CSF1R) (AID 2283150). On the procedure:
as §1, with “NVS_ENZ_hCSF1R” for “NVS_ENZ_hEphA1”, “plate.NVS_ENZ_hCSF1R” for “plate.NVS_ENZ_hEphA1”, “NVS_ENZ_hCSF1R,” for “NVS_ENZ_hEphA1,”, “CSF1R.” for “EPHA1.”, “kinase. […]” for “kinase.”

For test [9], the target named is human Caspase 4 (CASP4), CASP4 (gene 837) (UniProt P49662). The test can be described thus: NVS_ENZ_hCASP4: NovaScreen (NVS) Enzymatic Assay for human Caspase 4 (CASP4) (AID 2283143). The method in brief:
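The cell-free assay used E. coli-expressed enzyme with a fluorogenic substrate, read 2 h after dosing. Signal loss was scored versus DMSO. Screening was in duplicate at 25 uM, then singleton concentration-response up to 50 uM.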

Each structure is given as a SMILES string. Values joined by “and” are separate entries in the source; they are usually repeats but may differ in a detail not shown here. Equal values may be shown once. Records with an inconclusive call do not appear. Active and inactive are the calls of the source. The calls were made as follows: active = hit-call score of the fitted dose curve at least 0.9, where 1 is the maximum; inconclusive = response in the unintended direction; inactive = score below 0.9.

human Elastase, ELANE (gene 1991), sequence (P08246 whole entry, looked up): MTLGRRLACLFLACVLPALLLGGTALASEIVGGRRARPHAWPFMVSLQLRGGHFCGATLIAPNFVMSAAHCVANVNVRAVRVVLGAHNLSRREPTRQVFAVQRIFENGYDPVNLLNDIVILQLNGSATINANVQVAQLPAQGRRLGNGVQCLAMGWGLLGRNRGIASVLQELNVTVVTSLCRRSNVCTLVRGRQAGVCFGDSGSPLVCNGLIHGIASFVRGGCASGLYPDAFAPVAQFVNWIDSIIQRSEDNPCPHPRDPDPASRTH
human Casein Kinase 1-delta (CK1D), CSNK1D (gene 1453), sequence (P48730 whole entry, looked up): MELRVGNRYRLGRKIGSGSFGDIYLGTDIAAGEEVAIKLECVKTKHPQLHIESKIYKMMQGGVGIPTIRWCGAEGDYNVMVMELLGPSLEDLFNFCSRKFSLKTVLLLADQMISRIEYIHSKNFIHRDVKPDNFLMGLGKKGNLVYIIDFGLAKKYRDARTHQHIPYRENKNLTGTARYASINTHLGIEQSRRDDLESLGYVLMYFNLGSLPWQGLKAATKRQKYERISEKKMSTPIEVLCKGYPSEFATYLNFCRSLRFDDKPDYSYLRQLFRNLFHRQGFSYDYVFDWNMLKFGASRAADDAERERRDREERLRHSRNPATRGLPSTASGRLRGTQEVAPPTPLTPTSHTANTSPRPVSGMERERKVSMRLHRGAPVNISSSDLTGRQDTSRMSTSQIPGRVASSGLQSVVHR
human Dual Specificity Protein Phosphatase 3 (DUSP3), DUSP3 (gene 1845), sequence (P51452 whole entry, looked up): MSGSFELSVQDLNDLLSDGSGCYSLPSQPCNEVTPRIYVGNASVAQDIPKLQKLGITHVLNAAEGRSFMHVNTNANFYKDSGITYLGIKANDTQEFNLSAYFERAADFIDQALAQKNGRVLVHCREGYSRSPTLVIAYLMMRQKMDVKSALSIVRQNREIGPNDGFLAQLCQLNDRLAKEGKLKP
human Ephrin type-A Receptor 1 (EphA1), EPHA1 (gene 2041), sequence (P21709 whole entry, looked up): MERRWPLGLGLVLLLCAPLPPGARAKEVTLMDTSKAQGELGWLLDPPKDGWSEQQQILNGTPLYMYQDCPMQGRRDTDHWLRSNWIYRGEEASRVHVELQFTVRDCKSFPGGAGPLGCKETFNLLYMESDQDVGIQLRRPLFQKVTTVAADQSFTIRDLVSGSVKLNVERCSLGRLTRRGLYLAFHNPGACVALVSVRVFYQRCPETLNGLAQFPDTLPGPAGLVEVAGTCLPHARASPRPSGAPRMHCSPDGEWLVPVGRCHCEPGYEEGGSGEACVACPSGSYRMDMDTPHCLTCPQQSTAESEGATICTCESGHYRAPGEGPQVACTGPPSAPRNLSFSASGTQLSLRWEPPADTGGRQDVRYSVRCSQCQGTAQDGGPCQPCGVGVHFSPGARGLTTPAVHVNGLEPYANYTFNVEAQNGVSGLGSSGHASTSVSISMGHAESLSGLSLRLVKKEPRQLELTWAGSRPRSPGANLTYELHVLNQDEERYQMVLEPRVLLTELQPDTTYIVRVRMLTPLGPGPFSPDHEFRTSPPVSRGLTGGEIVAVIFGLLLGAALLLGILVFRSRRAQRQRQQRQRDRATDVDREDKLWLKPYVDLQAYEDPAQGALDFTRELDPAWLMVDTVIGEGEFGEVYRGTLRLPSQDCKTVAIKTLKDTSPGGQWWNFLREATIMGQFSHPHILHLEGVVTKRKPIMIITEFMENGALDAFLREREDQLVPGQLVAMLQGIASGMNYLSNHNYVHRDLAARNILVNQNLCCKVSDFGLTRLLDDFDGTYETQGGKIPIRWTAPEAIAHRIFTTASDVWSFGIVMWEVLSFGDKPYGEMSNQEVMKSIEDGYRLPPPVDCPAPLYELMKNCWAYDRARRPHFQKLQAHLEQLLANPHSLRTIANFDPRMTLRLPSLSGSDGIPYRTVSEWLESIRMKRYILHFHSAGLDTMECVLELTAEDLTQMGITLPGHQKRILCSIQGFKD
human Caspase 8 (CASP8), CASP8 (gene 841), sequence (Q14790 whole entry, looked up): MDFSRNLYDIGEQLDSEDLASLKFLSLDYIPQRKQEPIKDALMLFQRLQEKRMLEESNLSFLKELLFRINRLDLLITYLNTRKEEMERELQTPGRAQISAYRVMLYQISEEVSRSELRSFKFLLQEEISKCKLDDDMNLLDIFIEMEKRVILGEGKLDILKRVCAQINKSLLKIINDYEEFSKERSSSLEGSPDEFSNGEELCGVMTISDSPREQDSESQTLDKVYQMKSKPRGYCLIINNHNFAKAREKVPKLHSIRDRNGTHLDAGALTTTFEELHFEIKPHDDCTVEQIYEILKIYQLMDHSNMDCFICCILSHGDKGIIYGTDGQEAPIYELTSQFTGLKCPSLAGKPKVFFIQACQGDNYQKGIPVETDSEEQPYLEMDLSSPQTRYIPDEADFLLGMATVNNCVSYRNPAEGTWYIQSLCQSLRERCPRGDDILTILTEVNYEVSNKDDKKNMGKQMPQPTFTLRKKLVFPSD
human Caspase 4 (CASP4), CASP4 (gene 837), sequence (P49662 whole entry, looked up): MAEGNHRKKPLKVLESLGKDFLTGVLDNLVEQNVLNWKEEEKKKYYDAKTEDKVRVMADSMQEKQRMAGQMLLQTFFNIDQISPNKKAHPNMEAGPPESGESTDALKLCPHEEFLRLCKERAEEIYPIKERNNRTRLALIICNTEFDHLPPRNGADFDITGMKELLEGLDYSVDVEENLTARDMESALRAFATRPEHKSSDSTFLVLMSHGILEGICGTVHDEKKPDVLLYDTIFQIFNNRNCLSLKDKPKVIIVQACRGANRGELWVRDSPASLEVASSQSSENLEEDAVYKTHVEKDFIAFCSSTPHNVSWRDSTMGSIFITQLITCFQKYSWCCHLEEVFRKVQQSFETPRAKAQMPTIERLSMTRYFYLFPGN
human AKT serine/threonine Kinase 2 (AKT2), AKT2 (gene 208), sequence (P31751 whole entry, looked up): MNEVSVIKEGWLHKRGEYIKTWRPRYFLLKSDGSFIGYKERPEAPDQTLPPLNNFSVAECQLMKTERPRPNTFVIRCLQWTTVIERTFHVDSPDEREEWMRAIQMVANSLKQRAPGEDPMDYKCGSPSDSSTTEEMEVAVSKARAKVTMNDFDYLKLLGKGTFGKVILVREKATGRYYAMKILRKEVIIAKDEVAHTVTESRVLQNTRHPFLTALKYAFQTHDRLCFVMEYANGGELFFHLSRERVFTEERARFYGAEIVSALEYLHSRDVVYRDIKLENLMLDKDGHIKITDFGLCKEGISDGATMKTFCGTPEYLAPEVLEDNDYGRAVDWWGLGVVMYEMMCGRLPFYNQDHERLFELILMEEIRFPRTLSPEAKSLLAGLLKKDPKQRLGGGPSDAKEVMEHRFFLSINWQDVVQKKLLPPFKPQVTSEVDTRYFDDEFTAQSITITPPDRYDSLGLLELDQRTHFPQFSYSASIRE
human Esterase Plasma (ES), BCHE (gene 590), sequence (P06276 whole entry, looked up): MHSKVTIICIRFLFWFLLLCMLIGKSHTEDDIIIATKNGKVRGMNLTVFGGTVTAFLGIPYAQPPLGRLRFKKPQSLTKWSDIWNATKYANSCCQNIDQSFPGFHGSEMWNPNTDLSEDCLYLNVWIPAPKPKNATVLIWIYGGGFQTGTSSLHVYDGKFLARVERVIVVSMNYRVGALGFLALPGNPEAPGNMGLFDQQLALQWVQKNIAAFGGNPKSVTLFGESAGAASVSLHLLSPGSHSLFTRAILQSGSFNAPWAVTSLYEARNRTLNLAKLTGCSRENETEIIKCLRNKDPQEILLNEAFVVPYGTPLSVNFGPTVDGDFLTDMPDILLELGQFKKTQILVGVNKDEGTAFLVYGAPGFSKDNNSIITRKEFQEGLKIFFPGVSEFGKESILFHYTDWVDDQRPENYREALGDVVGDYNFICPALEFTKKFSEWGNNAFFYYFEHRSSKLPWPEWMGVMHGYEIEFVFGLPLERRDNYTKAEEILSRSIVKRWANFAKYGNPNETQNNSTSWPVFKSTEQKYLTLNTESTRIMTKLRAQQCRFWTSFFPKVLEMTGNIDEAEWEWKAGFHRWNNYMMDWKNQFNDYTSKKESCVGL
human Colony Stimulating Factor 1 Receptor (CSF1R), CSF1R (gene 1436), sequence (P07333 whole entry, looked up): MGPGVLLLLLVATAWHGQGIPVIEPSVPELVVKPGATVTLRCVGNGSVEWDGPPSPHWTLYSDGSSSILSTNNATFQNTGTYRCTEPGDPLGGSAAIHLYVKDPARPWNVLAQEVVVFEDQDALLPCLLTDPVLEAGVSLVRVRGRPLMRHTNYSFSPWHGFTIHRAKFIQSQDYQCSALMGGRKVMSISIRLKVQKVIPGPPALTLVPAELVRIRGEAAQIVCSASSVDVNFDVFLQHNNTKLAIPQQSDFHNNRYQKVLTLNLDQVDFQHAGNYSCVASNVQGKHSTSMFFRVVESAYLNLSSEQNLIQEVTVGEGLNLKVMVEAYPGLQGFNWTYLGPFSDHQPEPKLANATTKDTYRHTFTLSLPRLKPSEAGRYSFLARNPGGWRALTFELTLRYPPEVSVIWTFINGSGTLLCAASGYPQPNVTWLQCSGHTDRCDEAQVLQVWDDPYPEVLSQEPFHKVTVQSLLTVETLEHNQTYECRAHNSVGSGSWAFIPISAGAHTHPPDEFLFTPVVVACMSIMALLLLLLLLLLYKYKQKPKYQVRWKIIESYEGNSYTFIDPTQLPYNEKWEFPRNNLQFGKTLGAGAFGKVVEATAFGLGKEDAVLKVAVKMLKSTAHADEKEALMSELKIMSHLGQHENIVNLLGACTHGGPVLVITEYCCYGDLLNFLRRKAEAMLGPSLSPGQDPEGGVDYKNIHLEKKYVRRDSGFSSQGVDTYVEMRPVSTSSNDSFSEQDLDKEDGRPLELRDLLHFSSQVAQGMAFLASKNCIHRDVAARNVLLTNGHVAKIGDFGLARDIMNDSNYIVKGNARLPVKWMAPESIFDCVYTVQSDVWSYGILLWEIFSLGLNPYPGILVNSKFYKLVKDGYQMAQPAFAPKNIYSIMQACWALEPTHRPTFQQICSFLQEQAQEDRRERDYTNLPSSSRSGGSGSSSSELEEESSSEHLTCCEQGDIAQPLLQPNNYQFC

For orientation: AC50 means the midpoint of the concentration-response curve, whichever way the signal moves. `OCc1c[nH]c2ccccc12`: the AC50 in test [1] is 19.5 µM (active) and 15.4 µM (active); in [2], 15.3 µM (active) and 19.1 µM (active). Further, the molecule was called inactive in test [3].
Take `O=C(NO)C1(NS(=O)(=O)c2ccc(Oc3ccc(F)cc3)cc2)CCOCC1`: the call in test [3] was inactive.
As for `CCCCCCOC(=O)CC(CC(=O)OCCCCCC)(OC(=O)CCC)C(=O)OCCCCCC`, the molecule was classed as inactive in test [1] and in test [4].
On to `Cc1ccc(S(=O)(=O)NC(=O)NN2CCCCCC2)cc1`, for which the molecule was classed as inactive in [5].
As for `CCCCCCCCN(C)C`, the molecule was called inactive in [6], in test [2] and in [3].
As for `CC[C@H](C)C(=O)O[C@H]1C[C@H](O)C=C2C=C[C@H](C)[C@H](CC[C@@H](O)C[C@@H](O)CC(=O)O)[C@H]21`, the call in test [6] was inactive.
On to `c1ccc(C(O[C@@H]2CCCN(CCc3ccc4c(c3)OCO4)C2)c2ccccc2)cc1`, for which the AC50 in test [2] was 7.95 µM (active).
Regarding `CCCC(CCC)C(=O)O`, the molecule was called inactive (in [5]; with CDK2 (gene 1017)).
As to `O=c1[nH]cnc2c1ncn2[C@H]1CC[C@@H](CO)O1`, the outcome in [5], in test [7] and in test [3] was inactive. In the test with CDK2 (gene 1017), the AC50 was 25 µM (active).
Regarding `CCCCN1C(=O)[C@@H]([C@H](O)C2CCCCC2)NC(=O)C12CCN(Cc1ccc(Oc3ccc(C(=O)O)cc3)cc1)CC2`, in test [1], the AC50 is 14.8 µM (active).
Regarding `O=C(O)c1cccc(C[C@@H]2COc3ccc(OCc4nc5cc(F)ccc5s4)cc3[C@@H]2O)c1`, the result in [7] was inactive.
The same measure, in the same setting: under `CCCc1ccccc1` stands “inactive”.
As for `C=CCc1cc(S(=O)(=O)c2ccc(O)c(CC=C)c2)ccc1O`, in [1], the outcome was inactive.
Turning to `OCCOCCOCCO`, the outcome in test [5] and in [3] was inactive.
Turning to `O=C(O)[C@H](O)[C@@H](O)C(=O)O`, the molecule was classed as inactive in test [7].
Take `COc1cc(C(C)C)c2c(c1)S(=O)(=O)N(COc1cc(=O)n3cccc(OCCN4CCCCC4)c3n1)C2=O`: the concentration at half-maximal activity (AC50) in test [4] is 0.0341 µM (active).
Turning to `Cc1ncc([C@@H](CCCCCCc2ccc3c(n2)NCCC3)CC(=O)O)cn1`, the result in test [8] was inactive.
As to `S=P(N1CC1)(N1CC1)N1CC1`, the AC50 in test [1] was 20.3 µM (active) and 26.1 µM (active). In addition, the molecule was called inactive in [3].
Take `OCC(CO)(CO)CO`: the result in test [3] was inactive.
Regarding `CCCCCCCCCCCCCCCCOS(=O)(=O)O`, the molecule was classed as inactive in test [1]. Moreover, the AC50 in [4] is 4.2 µM (active).
As to `CCN(CC)C(=S)SSC(=S)N(CC)CC`, the result in [1] and in test [2] was inactive.
With `CC(C)CC(C)O` (stereo unspecified), the AC50 in test [9] was 8.65 µM (active).
`CCCCOC(=O)c1ccccc1`: in [2], the call was inactive.
Consider `CCCCCCCCCC`, for which the molecule was classed as inactive in test [1] and in [2].
For `CC(C)CCCCCCOC(=O)C1CCCCC1C(=O)OCCCCCCC(C)C` (stereo unspecified), the molecule was called inactive in test [6] and in [4].
As for `CCc1ccc(O)c(C(C)(C)C)c1`, the call in [2] was inactive.
`CCCCCCCC/C=C\CCCCCCCC(=O)OC[C@@H](O)[C@H]1OC[C@H](O)[C@H]1O`: the AC50 in [5] was 42.1 µM (active). In addition, in test [9], the call was inactive.
Turning to `CC(C)C(=O)Nc1ccc([N+](=O)[O-])c(C(F)(F)F)c1`, the result in test [9] was inactive.
Regarding `c1ccc2c(c1)-c1cccc3c1c-2cc1ccccc13`, the molecule was called inactive in test [4].
For the molecule `CCn1nc(C)c2c1C(=O)NCC(c1ccc(O)cc1)=N2`, the outcome in test [4] and in test [2] was inactive.
With `COc1cc2c(c(OC)c1OC)-c1ccc(OC)c(=O)cc1[C@@H](NC(C)=O)CC2`, the AC50 in test [9] is 0.485 µM (active). Besides, in [6], the result was inactive.
As for `Cc1nc(-c2ccccn2)ncc1C(=O)Nn1cc(C)c2cc(F)ccc21`, the outcome in test [5] and in test [3] was inactive.
